Data taken from PubChem BioAssay (EPA / NIEHS).
The source made the active and inactive calls. The calls were made as follows: active = hit-call score of the fitted dose curve at least 0.9, where 1 is the maximum; inactive = score below 0.9.

Legend:
[1] = read-out: Interleukin-1 alpha (IL1a), IL1A (gene 3552); assay: BSK_KF3CT_IL1a: BioMAP Diversity Plus: KF3CT Assay for Interleukin-1 alpha (IL1a) Biomarker Activity (AID 2283070); settings: primary human keratinocytes with fibroblasts; actives raise or lower the signal
Outline: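 Chemicals were dosed onto co-cultured human keratinocytes and foreskin fibroblasts, IL-1a was quantified by ELISA at 24 h, and activity was fitted in both directions relative to DMSO controls.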

[2] = read-out: TIMP metallopeptidase inhibitor 2 (TIMP2), TIMP2 (gene 7077); assay: BSK_KF3CT_TIMP2: BioMAP Diversity Plus: KF3CT Assay for TIMP metallopeptidase inhibitor 2 (TIMP2) Biomarker Activity (AID 2283071); settings: primary human keratinocytes with fibroblasts; actives raise or lower the signal
Outline: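 Cells: human keratinocytes co-cultured with foreskin fibroblasts. Treat with chemical, 24 h. Measure TIMP-2 by ELISA; fit curves bidirectionally vs DMSO baseline.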

[3] = read-out: C-C motif chemokine 2 (Homo sapiens) (UniProt P13500); assay: BSK_KF3CT_MCP1: BioMAP Diversity Plus: KF3CT Assay for Monocyte Chemoattractant Protein 1 (MCP1/CCL2) Biomarker Activity (AID 2283073); settings: primary human keratinocytes with fibroblasts; actives raise or lower the signal
Outline: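 ELISA read-out of MCP-1, 24 h post-dose, in primary human skin keratinocytes co-cultured with fibroblasts. Parallel SRB staining monitors cytotoxicity; changes fitted both directions relative to DMSO.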

[4] = read-out: Matrix Metallopeptidase 9 (MMP9), MMP9 (gene 4318); assay: BSK_KF3CT_MMP9: BioMAP Diversity Plus: KF3CT Assay for Matrix Metallopeptidase 9 (MMP9) Biomarker Activity (AID 2283074); settings: primary human keratinocytes with fibroblasts; actives raise or lower the signal;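 also: MMP9 protein level quantified by ELISA in the co-culture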
Outline: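 Human keratinocyte/foreskin fibroblast co-culture; compound added; 24 h; MMP-9 by ELISA; bidirectional fit vs DMSO baseline.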

[5] = read-out: urokinase plasminogen activator (uPA), PLAU (gene 5328); assay: BSK_KF3CT_uPA: BioMAP Diversity Plus: KF3CT Assay for urokinase plasminogen activator (uPA) Biomarker Activity (AID 2283075); settings: primary human keratinocytes with fibroblasts; actives raise or lower the signal
Outline: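 ELISA readout of uPA, analyzed for signal gain or loss relative to DMSO, from a human primary keratinocyte–foreskin fibroblast co-culture measured 24 h after chemical treatment.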

CD40, CD40 (gene 958) [6] = assay: BSK_LPS_CD40: BioMAP Diversity Plus: LPS Assay for CD40 Biomarker Activity (AID 2283076); settings: primary human HUVEC with PBMC; actives raise or lower the signal
Outline: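 In the LPS system of human endothelial cells with peripheral blood mononuclear cells, CD40 levels were read by ELISA 24 h post-treatment. Signal changes in either direction were fitted against the DMSO baseline, with parallel SRB protein staining.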

[7] = read-out: E-selectin (Homo sapiens) (UniProt P16581); assay: BSK_LPS_Eselectin: BioMAP Diversity Plus: LPS Assay for Eselectin Biomarker Activity (AID 2283077); settings: primary human HUVEC with PBMC; actives raise or lower the signal
Outline: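 E-selectin ELISA on LPS-stimulated endothelial cell/PBMC co-cultures, read 24 h post-treatment; gains and losses fitted against DMSO. Parallel SRB staining (0.1% SRB after 10% TCA fixation, 560 nm) flags overt cytotoxicity.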

[8] = read-out: Interleukin-8 (IL8), CXCL8 (gene 3576); assay: BSK_LPS_IL8: BioMAP Diversity Plus: LPS Assay for Interleukin-8 (IL8) Biomarker Activity (AID 2283078); settings: primary human HUVEC with PBMC; actives raise or lower the signal
Outline: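 ELISA read-out of IL-8 after 24 h chemical treatment of LPS-activated endothelial/PBMC human primary co-cultures. Changes either up or down relative to DMSO; overt cytotoxicity checked by sulforhodamine B staining in parallel wells.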

[9] = BSK_LPS_SRB: Viability Assessment in the BioMAP Diversity Plus: LPS Assay (AID 2283079); settings: primary human HUVEC with PBMC;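 also: total protein by sulforhodamine B absorbance as a cytotoxicity measure; measured one day after compound addition; fitted in both directions against DMSO so loss or gain of signal counts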
Outline: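 SRB viability endpoint: cells fixed with 10% TCA, stained with 0.1% SRB, read at 560 nm, 24 h post-dose. HUVEC/PBMC co-culture; signal change in either direction scored relative to DMSO.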

[10] = read-out: Interleukin-1 alpha (IL1a), IL1A (gene 3552); assay: BSK_LPS_IL1a: BioMAP Diversity Plus: LPS Assay for Interleukin-1 alpha (IL1a) Biomarker Activity (AID 2283080); settings: primary human HUVEC with PBMC; actives raise or lower the signal
Outline: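 Readout is IL-1a level by ELISA, 24 h post-dose, fitted as gain or loss relative to DMSO. System: LPS-activated human primary co-culture of vascular endothelium and peripheral blood mononuclear cells, with parallel SRB total-protein cytotoxicity.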

[11] = read-out: Monocyte Chemoattractant Protein-1 (MCP1), CCL2 (gene 6347); assay: BSK_LPS_MCP1: BioMAP Diversity Plus: LPS Assay for Monocyte Chemoattractant Protein-1 (MCP1) Biomarker Activity (AID 2283081); settings: primary human HUVEC with PBMC; actives raise or lower the signal;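 also: secreted MCP-1 protein quantified by ELISA in culture supernatant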
Outline: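 Secreted MCP-1 read by ELISA at 24 h post-dosing in an LPS-activated co-culture of endothelial cells with peripheral blood mononuclear cells. Fits run in both directions, DMSO as baseline; parallel SRB staining tracks overt cytotoxicity.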

[12] = BSK_LPS_PGE2: BioMAP Diversity Plus: LPS Assay for Prostaglandin E2 (PGE2) Biomarker Activity (AID 2283082); settings: primary human HUVEC with PBMC; actives raise or lower the signal;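 as to AC50: secreted prostaglandin E2 measured by ELISA in LPS-stimulated co-culture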
Outline: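 LPS-activated HUVEC/PBMC co-culture; cmpd dosed, 24 h; PGE2 by ELISA; bidirectional fit vs DMSO; SRB (0.1%, TCA-fixed, 560 nm) in parallel plates for overt cytotox.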

[13] = read-out: Macrophage colony-stimulating factor (MCSF), CSF1 (gene 1435); assay: BSK_LPS_MCSF: BioMAP Diversity Plus: LPS Assay for Macrophage colony-stimulating factor (MCSF) Biomarker Activity (AID 2283083); settings: primary human HUVEC with PBMC; actives raise or lower the signal
Outline: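 Bidirectional fitting against DMSO was applied to M-CSF levels read by ELISA at 24 h post-dose. The system pairs human umbilical vein endothelium with peripheral blood mononuclear cells; parallel SRB staining tracked cytotoxicity.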

[14] = read-out: Tissue Factor, F3 (gene 2152); assay: BSK_LPS_TissueFactor: BioMAP Diversity Plus: LPS Assay for Tissue Factor Biomarker Activity (AID 2283084); settings: primary human HUVEC with PBMC; actives raise or lower the signal
Outline: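 Compound was added to an endothelial cell/PBMC co-culture, and after 24 h tissue factor (CD142) was read by ELISA. Gain or loss of signal was fitted against a DMSO baseline, and parallel SRB staining (560 nm) tracked overt cytotoxicity.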

[15] = read-out: Tumor necrosis factor (Homo sapiens) (UniProt P01375); assay: BSK_LPS_TNFa: BioMAP Diversity Plus: LPS Assay for Tumour Necrosis Factor alpha (TNFa) Biomarker Activity (AID 2283085); settings: primary human HUVEC with PBMC; actives raise or lower the signal;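 also: TNFa protein level quantified by ELISA in the co-culture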
Outline: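 Read-out is ELISA of TNFa in primary human endothelial cell–PBMC co-cultures at 24 h after compound. Activity in either direction was fitted against DMSO.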

[16] = read-out: Vascular cell adhesion molecule 1 (VCAM1), VCAM1 (gene 7412); assay: BSK_LPS_VCAM1: BioMAP Diversity Plus: LPS Assay for Vascular cell adhesion molecule 1 (VCAM1) Biomarker Activity (AID 2283086); settings: primary human HUVEC with PBMC; actives raise or lower the signal
Outline: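 HUVEC + PBMC co-culture, LPS system; compound 24 h; VCAM-1 by ELISA; bidirectional fit vs DMSO control; parallel SRB (0.1%, TCA-fixed, 560 nm) for cytotoxicity.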

CD38, CD38 (gene 952) = assay: BSK_SAg_CD38: BioMAP Diversity Plus: SAg Assay for CD38 Biomarker Activity (AID 2283087); settings: primary human HUVEC with PBMC; actives raise or lower the signal
Outline: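 Human HUVEC plus PBMC co-culture stimulated with superantigen; CD38 measured by ELISA 24 h after chemical dosing. Fluorescence read-out, bidirectional fit against DMSO; cytotoxicity tracked in parallel by SRB and Alamar Blue.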

CD40, CD40 (gene 958) [17] = assay: BSK_SAg_CD40: BioMAP Diversity Plus: SAg Assay for CD40 Biomarker Activity (AID 2283088); settings: primary human HUVEC with PBMC; actives raise or lower the signal
Outline: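 CD40 is measured by fluorescence ELISA in an endothelial/PBMC primary human co-culture at 24 h post-dose. Fitting is bidirectional, DMSO baseline. Parallel SRB staining (560 nm) flags cytotoxicity.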

CD69, CD69 (gene 969) = assay: BSK_SAg_CD69: BioMAP Diversity Plus: SAg Assay for CD69 Biomarker Activity (AID 2283089); settings: primary human HUVEC with PBMC; actives raise or lower the signal;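 also: cell surface CD69 protein quantified by ELISA with fluorescence detection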
Outline: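 Values derive from bidirectional fitting relative to DMSO vehicle. Cells: umbilical vein endothelium plus peripheral blood mononuclear cells, treated 24 h before fluorescent ELISA for CD69.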

Measured: AC50

E-selectin (Homo sapiens), sequence (P16581 whole entry, looked up): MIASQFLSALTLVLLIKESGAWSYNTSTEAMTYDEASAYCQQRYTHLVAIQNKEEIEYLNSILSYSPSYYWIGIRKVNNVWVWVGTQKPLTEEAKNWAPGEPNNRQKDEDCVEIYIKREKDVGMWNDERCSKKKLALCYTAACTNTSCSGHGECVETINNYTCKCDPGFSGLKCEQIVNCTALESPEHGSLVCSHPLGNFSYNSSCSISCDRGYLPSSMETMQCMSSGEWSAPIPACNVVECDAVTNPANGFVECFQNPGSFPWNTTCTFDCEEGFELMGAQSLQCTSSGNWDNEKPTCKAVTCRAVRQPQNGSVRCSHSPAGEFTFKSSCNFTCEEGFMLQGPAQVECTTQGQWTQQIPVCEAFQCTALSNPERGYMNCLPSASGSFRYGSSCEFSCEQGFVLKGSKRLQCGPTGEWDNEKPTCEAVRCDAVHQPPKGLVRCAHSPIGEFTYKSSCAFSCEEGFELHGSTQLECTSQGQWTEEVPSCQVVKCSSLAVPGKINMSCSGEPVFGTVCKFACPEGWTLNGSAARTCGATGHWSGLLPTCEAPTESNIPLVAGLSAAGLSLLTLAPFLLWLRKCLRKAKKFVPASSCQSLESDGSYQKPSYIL
Tumor necrosis factor (Homo sapiens), sequence (P01375 whole entry, looked up): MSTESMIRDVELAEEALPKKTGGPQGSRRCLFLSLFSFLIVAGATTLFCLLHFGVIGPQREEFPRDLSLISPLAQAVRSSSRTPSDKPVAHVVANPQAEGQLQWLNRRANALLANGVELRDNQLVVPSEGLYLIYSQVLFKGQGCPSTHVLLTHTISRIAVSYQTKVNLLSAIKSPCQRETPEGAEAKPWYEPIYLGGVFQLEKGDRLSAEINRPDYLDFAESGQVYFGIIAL

CC1COC(Cn2cncn2)(c2ccc(Oc3ccc(Cl)cc3)cc2Cl)O1 (stereo unspecified)
active: [1] 38 µM | [2] 26.7 µM | [3] 34.4 µM | [4] 31.1 µM | [5] 33.9 µM | CD40, CD40 (gene 958) [6] 17.3 µM | [7] 20 µM | [8] 28.6 µM | [9] 28.8 µM | [10] 32 µM | [11] 31.7 µM | [12] 0.172 µM | [13] 27.6 µM | [14] 30.2 µM | [15] 31.5 µM | [16] 29.7 µM | CD38, CD38 (gene 952) 19.4 µM | CD40, CD40 (gene 958) [17] 18.4 µM | CD69, CD69 (gene 969) 18.8 µM

COC(=O)N(OC)c1ccccc1COc1ccn(-c2ccc(Cl)cc2)n1
active: [1] 3.97 µM | [3] 2.56 µM | [4] 3.97 µM | CD40, CD40 (gene 958) [6] 20 µM | [7] 6.89 µM | [8] 3.97 µM | [9] 10.1 µM | [11] 9.04 µM | [12] 0.215 µM | [13] 14.1 µM | [15] 9.8 µM | [16] 13 µM | CD38, CD38 (gene 952) 5.43 µM | CD40, CD40 (gene 958) [17] 15 µM | CD69, CD69 (gene 969) 3.97 µM
inactive: [2] | [5] | [10] | [14]

CS/C(C)=N/OC(=O)N(C)SN(C)C(=O)O/N=C(\C)SC
inactive: [12]
active: [1] 17.8 µM | [2] 14.5 µM | [3] 12.6 µM | [4] 17.1 µM | [5] 16.9 µM | CD40, CD40 (gene 958) [6] 15.8 µM | [7] 34.7 µM | [8] 30.8 µM | [9] 29.8 µM | [10] 15.6 µM | [11] 29.9 µM | [13] 28.2 µM | [14] 32.1 µM | [15] 16.2 µM | [16] 24.3 µM | CD38, CD38 (gene 952) 26.4 µM | CD40, CD40 (gene 958) [17] 28.3 µM | CD69, CD69 (gene 969) 31.7 µM

CN(C)C(=S)SSC(=S)N(C)C
active: [1] 6.44 µM | [2] 6.4 µM | [3] 5.09 µM | [4] 7.1 µM | [5] 10.3 µM | CD40, CD40 (gene 958) [6] 24.7 µM | [7] 28.5 µM | [8] 26.5 µM | [9] 22.9 µM | [10] 16.1 µM | [11] 27.1 µM | [12] 4.51 µM | [13] 14.8 µM | [14] 14.5 µM | [15] 13.8 µM | [16] 24.6 µM | CD38, CD38 (gene 952) 26.8 µM | CD40, CD40 (gene 958) [17] 28 µM | CD69, CD69 (gene 969) 28.3 µM
